Data: PubChem BioAssay (NCATS)
Results filed as inconclusive are left out. Activity calls are given as the source filed them. Calls follow the shape of the dose curve; as a rule, active = well fitted curve in the direction sought with a large enough effect; inconclusive = small, poorly fitted or top-dose-only effect, or another doubt; inactive = no such curve, though single readings can be large; an effect the other way counts as inactive or inconclusive.

Columns and labels:
[1] = Cellular Toxicity (caspase-3) Mesangial (AID 660); settings: mesangial cells, normalized: DMSO 0%, 100 µM tamoxifen 100%; at 91.7 µM (top of the series);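 also: cells exposed to compound for 16 h before the caspase read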
Outline: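 Human renal glomerular mesangial cells (1000/well) were treated with compounds for 16 h at 37 °C in complete medium, then caspase 3/7 activity was read by Caspase-Glo luminescence. Data were normalized to DMSO and 100 uM tamoxifen; AC50 from Hill fits.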

[2] = Cellular Toxicity (caspase-3) SK-N-SH (AID 661);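 also: 0% = DMSO basal and 100% = 10 µM staurosporine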
Outline: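 SK-N-SH human neuroblastoma cells (1500/well) were treated with compounds for 16 hr at 37 °C in complete medium; caspase 3/7 activity was read by Caspase-Glo luminescence. AC50 came from Hill fits of data normalized to DMSO and 10 uM staurosporine.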

[3] = Cellular Toxicity (caspase-3) H-4-II-E (AID 663); settings: H-4-II-E rat hepatoma, scaled: DMSO 0%, 100 µM tamoxifen 100%; at 92.2 µM (top of the series)
Outline: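 Luminescence from caspase-cleaved aminoluciferin substrate, read 20 min after reagent addition, reports caspase 3/7 activation in rat H-4-II-E cells after 16 hr compound exposure. Normalized to DMSO (basal) and 100 uM tamoxifen (100%); AC50 from Hill fits.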

[4] = Cellular Toxicity (caspase-3) Hek293 (AID 664); settings: HEK293 caspase-3 activation, DMSO = 0%, 100 µM tamoxifen = 100%; at 92.2 µM (top of the series);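 also: cells exposed to compound for 16 h at 37 °C before readout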
Outline: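 HEK293 cells were exposed to compounds in complete medium for 16 hr at 37 °C, then caspase-3/7 activity was read by Caspase-Glo 3/7 luminescence after 20 min at room temperature. Data normalized to DMSO and 100 uM tamoxifen; AC50 from Hill fits.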

[5] = Cellular Toxicity (caspase-3) N2a (AID 665);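 also: compound exposure lasted 16 h at 37 °C before readout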
Outline: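 Mouse N2a neuroblastoma cells (1500/well) were treated with compounds for 16 h at 37 °C, then caspase-3/7 activity was read by Caspase-Glo luminescence after 1 h at room temperature. Data were normalized to DMSO and 10 uM staurosporine; AC50 from Hill fits.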

[6] = Cellular Toxicity (caspase-3) NIH 3T3 (AID 666);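 also: 0% = DMSO basal and 100% = 100 µM tamoxifen stimulation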
Outline: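 Mouse NIH 3T3 fibroblasts (1000 cells/well) were treated with compound for 16 hr at 37°C in complete medium; caspase-3/7 activity was read by Caspase-Glo luminescence. Normalized to DMSO and 100 uM tamoxifen; AC50 from Hill fits.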

[7] = Cellular Toxicity (caspase-3) Renal Proximal Tubule (AID 667); settings: Potency: caspase-3 activation;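 also: cells exposed to compound for 16 hours at 37 °C before detection; 0% = DMSO basal and 100% = 10 µM staurosporine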
Outline: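 Luminescent caspase 3/7 signal from peptide-aminoluciferin cleavage measures apoptosis in freshly isolated rat kidney proximal tubule cells after 16 h compound exposure. Concentration-response data are normalized to DMSO and 10 uM staurosporine, and AC50 values come from Hill equation fits.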

[8] = Cell Viability - LYMP1-002 - Assay at 16 hr (AID 948);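 also: 0% = DMSO alone and full effect = 92 µM tetraoctylammonium bromide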
Outline: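 LYMP1-002 human lymphoblastoid cells, 2500/well; 5 hr 37 C; cpd 16 hr 37 C; CellTiter-Glo 30 min RT; luminescence (ATP). Concentration-response, Hill-fit AC50. Pos ctrl tetraoctylammonium bromide.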

[9] = MultiTox-Fluor Cytotoxicity Assay - LYMP1-002 - Live Cells (AID 955); also: % is scaled to controls: 0 for no effect and ±100 for the full control effect
Outline: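 Human lymphoblastoid LYMP1-002 cells, 2500/well in complete medium, rested 5 hr at 37 C, then exposed to compounds for 16 hr at 37 C. Live-cell protease cleavage of GF-AFC read by fluorescence (Ex/Em 405/510) after 60 min at room temperature; AC50 from Hill fits.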

[10] = MultiTox-Fluor Cytotoxicity Assay - LYMP1-002 - Dead Cells (AID 960);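 also: 0% = DMSO and 100% = tetraoctylammonium bromide; nearly all actives have a fitted effect of over 60% in size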
Outline: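 Human lymphoblastoid cells (LYMP1-002), 2500/well in complete medium, were exposed to compounds for 16 hr at 37 C. Dead-cell protease activity was read as bis-AAF-R110 fluorescence (Ex/Em 485/520), normalized to DMSO and 15 uM tetraoctylammonium bromide; AC50 from Hill fits.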

[11] = MultiTox-Fluor Cytotoxicity Assay - LYMP1-003 - Live Cells (AID 962);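 also: 0% = DMSO only and full loss = 92 µM tetraoctylammonium bromide; cytotoxic hits lower the live-cell protease signal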
Outline: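 LYMP1-003 human lymphoblastoid cells (2500/well) in complete medium were preincubated 5 hr at 37 C, then exposed to compounds for 16 hr at 37 C. Live-cell protease cleavage of GF-AFC read by fluorescence (Ex/Em 405/510); AC50 from Hill fits.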

[12] = Cell Viability - LYMP1-003 - Assay at 24 hr (AID 963);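 also: plate controls were DMSO only for no effect and tetraoctylammonium bromide positive control for full effect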
Outline: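 Human lymphoblastoid LYMP1-003 cells (2500/well) were rested 5 hr at 37 C, then exposed to compounds in complete medium for 24 hr at 37 C. Cellular ATP was quantified by CellTiter-Glo luminescence, and AC50 values came from Hill fits of concentration-response data.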

[13] = Cell Viability - LYMP1-003 - Assay at 40 hr (AID 964); also: % is scaled to controls: 0 for no effect and ±100 for the full control effect; nearly all actives have a fitted effect of over 60% in size
Outline: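 Human lymphoblastoid LYMP1-003 cells, 2500/well in complete medium, rested 5 hr at 37 C, then exposed to compounds for 40 hr at 37 C. Viability read as intracellular ATP by CellTiter-Glo luminescence; AC50 from Hill fits of concentration-response data.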

[14] = Cell Viability - LYMP2-003 (AID 965);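 also: cells exposed to compounds for 24 h before reading; 0% = DMSO only and full effect = 92 µM tetraoctylammonium bromide; nearly all actives have a fitted effect of over 50% in size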
Outline: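 CellTiter-Glo luminescence (cellular ATP) after 24 h compound exposure at 37 C in complete medium; 2500 cells/well, 5 h settling beforehand. Concentration-response fitted to standard Hill equation for AC50. Tetraoctylammonium bromide served as positive control.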

[15] = Cell Viability - LYMP2-004 (AID 966);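 also: plate controls were DMSO only for no effect and tetraoctylammonium bromide control for full effect; nearly all actives have a fitted effect of over 65% in size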
Outline: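 Human lymphoblastoid cells (2500/well) in complete medium were treated with compounds for 24 hr at 37 C, then intracellular ATP was measured by CellTiter-Glo luminescence. AC50 values came from Hill-equation fits of concentration-response data.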

[16] = Cell Viability - LYMP2-001 (AID 921);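 also: 0% = DMSO only and full inhibition = tetraoctylammonium bromide control wells; nearly all actives have a fitted effect of over 70% in size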
Outline: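 CellTiter-Glo luminescence (intracellular ATP) after 24 hr compound exposure at 37 C, 2500 lymphoblastoid cells/well in complete medium. AC50 fitted with standard Hill equation; tetraoctylammonium bromide positive control.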

[17] = MultiTox-Fluor Cytotoxicity Assay - LYMP1-001 - Dead Cells (AID 946);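 also: 0% = DMSO and 100% = tetraoctylammonium bromide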
Outline: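 In this qHTS, 15 uM tetraoctylammonium bromide defined 100% and DMSO defined basal activity. Lymphoblastoid cells (LYMP1-001, 2500 per well) received compound for 16 hr at 37 C before a fluorogenic dead-cell substrate readout at 485/520 nm.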

[18] = MultiTox-Fluor Cytotoxicity Assay - LYMP1-003 - Dead Cells (AID 961);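 also: 0% = DMSO and 100% = tetraoctylammonium bromide; nearly all actives have a fitted effect of over 70% in size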
Outline: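 Acute toxicity is scored as increased dead-cell protease activity in human lymphoblastoid LYMP1-003 cells after 16 h compound exposure in complete culture medium. Activity is normalized to DMSO basal and 15 uM tetraoctylammonium bromide as full response.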

[19] = biological target: Cytochrome P450 3A4 (Homo sapiens) (UniProt P08684); test: qHTS Assay for Inhibitors and Substrates of Cytochrome P450 3A4 (AID 884); also: % is scaled to controls: 0 for no effect and ±100 for the full control effect; nearly all actives have a fitted effect of over 50% in size
Sequence of Cytochrome P450 3A4 (Homo sapiens) (P08684 whole entry, looked up): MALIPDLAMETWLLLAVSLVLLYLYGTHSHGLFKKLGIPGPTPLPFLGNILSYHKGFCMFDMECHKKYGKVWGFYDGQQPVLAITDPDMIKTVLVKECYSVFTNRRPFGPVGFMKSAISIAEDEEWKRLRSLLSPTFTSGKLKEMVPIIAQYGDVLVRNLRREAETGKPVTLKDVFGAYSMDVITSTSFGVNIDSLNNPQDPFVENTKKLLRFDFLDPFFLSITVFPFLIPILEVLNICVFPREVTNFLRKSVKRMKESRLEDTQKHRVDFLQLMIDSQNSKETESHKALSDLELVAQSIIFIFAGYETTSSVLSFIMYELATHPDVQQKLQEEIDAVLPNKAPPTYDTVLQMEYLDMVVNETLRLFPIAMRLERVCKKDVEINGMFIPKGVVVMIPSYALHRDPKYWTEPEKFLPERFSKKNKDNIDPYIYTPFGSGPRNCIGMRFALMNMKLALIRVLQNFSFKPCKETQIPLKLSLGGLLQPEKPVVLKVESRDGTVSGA
Outline: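 20 nM human CYP3A4 with 25 uM Luciferin-PPXE (at KM) in 200 mM KPO4, preincubated 10 min with compound; NADPH regeneration started a 60 min RT reaction. Luciferin detected by luminescence, normalized to 57 uM ketoconazole as full inhibition.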

[20] = MultiTox-Fluor Cytotoxicity Assay - LYMP1-001 - Live Cells (AID 947);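 also: 0% = DMSO only and full inhibition = tetraoctylammonium bromide control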

S=C([S-])NCCNC(=S)[S-].[Zn+2]
inactive: caspase-3 activation [1] -0.549% | outcome [2] | caspase-3 activation [3] -1.93% | caspase-3 activation [4] 3% | outcome [5] | outcome [6] | Potency [7] | outcome [8] | outcome [9] | outcome [10] | Potency [11] | Potency [12] | Potency [13] | Potency [14] | Potency [15]

CCCCCCCCC
inactive: caspase-3 activation [1] -0.687% | outcome [2] | caspase-3 activation [3] 0.863% | caspase-3 activation [4] -2.1% | outcome [5] | Potency [16] | outcome [17] | outcome [8] | outcome [9] | outcome [10] | Potency [18] | Potency [11] | Potency [12] | Potency [13] | Potency [14] | Potency [15]

CC(=O)c1nccs1
inactive: caspase-3 activation [1] 0.103% | outcome [2] | caspase-3 activation [3] 1.15% | caspase-3 activation [4] 4.27% | outcome [5] | Potency [7] | Potency [19] | Potency [16] | outcome [17] | outcome [8] | outcome [9] | outcome [10] | Potency [18] | Potency [11] | Potency [12] | Potency [13] | Potency [14] | Potency [15]

O=C(O)/C=C/C(=O)O
inactive: caspase-3 activation [1] -0.622% | outcome [2] | caspase-3 activation [3] 1.4% | caspase-3 activation [4] -1.62% | outcome [5] | Potency [7] | Potency [19] | Potency [16] | outcome [17] | outcome [8] | outcome [9] | Potency [18] | Potency [11] | Potency [12] | Potency [13] | Potency [14] | Potency [15]

C=CCOC(=O)COCCC(C)C
inactive: caspase-3 activation [1] -0.0239% | outcome [2] | caspase-3 activation [3] -0.913% | caspase-3 activation [4] -2.01% | outcome [5] | Potency [7] | Potency [16] | outcome [17] | outcome [20] | outcome [8] | outcome [9] | outcome [10] | Potency [18] | Potency [11] | Potency [12] | Potency [13] | Potency [14]
